# The list is not random: actives were taken first. Their share in the collection is about 9.4%.
# IMPase Li cell – qHTS Assay for Identifying the Cell-Membrane Permeable IMPase Inhibitors: Potentiation with Lithium | CHO-M1 cells, IP1 TR-FRET (IP-One), carbachol + lithium | Potency, µM (doses to about 59.4 µM), hits mostly inhibitors | 210,000 tested, 0.35% active | AID 1457, 2008;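 note: IP1 builds up when IMPase is blocked and the TR-FRET signal falls; nearly all actives have a fitted effect of over 50% in size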
#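 CHO cells stably expressing M1 receptor (2000/well, cultured 16–30 h) treated 30 min at 37C with compound plus low lithium. Cytosolic IP1 by TR-FRET (665/620 ratio and 620 channel) after 10 min lysis; AC50 by Hill fit.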
# HTT ATP protect – qHTS Multiplex Assay to Identify Dual Action Probes in a Cell Model of Huntington: Cytoprotection (ATP) | 230,000 tested, 0.14% active | AID 1471, 2008 | Potency, µM (doses to about 56.4 µM), hits mostly activators | PC12 HTT-Q103 induced, cytoprotection, ATP luminescence, 40 h; note: nearly all actives have a fitted effect of over 45% in size
#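 Readout: ATPlite luminescence (ATP level). Model: stable PC12, inducible Htt exon1 Q103-GFP. Inducer: tebufenozide, 100 nM final. Compounds: dose series. No G418 in medium.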
# HPGD inh – qHTS Assay for Inhibitors of HPGD (15-Hydroxyprostaglandin Dehydrogenase); 150,000 tested, 4.3% active; purified HPGD, NADH fluorescence kinetic, PGE2 substrate; AID 894, 2007; Potency, µM, most hits filed as inhibitors; active = well fitted inhibition curve with a large enough effect, not every such curve was filed as active; inconclusive = small, poorly fitted or top-dose-only effect, or another doubt; inactive = no such curve, though single readings can be large or run the other way
# Target sequence (P15428 whole entry, looked up): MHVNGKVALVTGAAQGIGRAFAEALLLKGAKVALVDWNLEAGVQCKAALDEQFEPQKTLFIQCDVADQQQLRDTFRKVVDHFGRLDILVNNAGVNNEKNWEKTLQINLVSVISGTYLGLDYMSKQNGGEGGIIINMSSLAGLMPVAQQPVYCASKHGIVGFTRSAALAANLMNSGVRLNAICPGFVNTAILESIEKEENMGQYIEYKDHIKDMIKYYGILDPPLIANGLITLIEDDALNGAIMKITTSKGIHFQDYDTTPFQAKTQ
#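 20 nM HPGD preincubated 15 min at room temperature with compound in 50 mM Tris-HCl pH 8, 0.01% Tween 20. Started with 1 mM NAD+ and 30 uM prostaglandin E2; NADH fluorescence (360/450 nm) read 5 times over 30-s intervals, last minus first.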
# HttQ103 aggreg – qHTS Multiplex Assay to Identify Dual Action Probes in a Cell Model of Huntington: Aggregate Formation (GFP) | AID 1688, 2009 | 220,000 tested, 1.1% active | PC12 HttQ103-GFP aggregates, Acumen cytometry, 40 h | Potency, µM (highest dose often 46.1 µM), hits mostly inhibitors; note: nearly all actives have a fitted effect of over 60% in size
#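 Ecdysone-promoter PC12 model expressing HTT exon 1 Q103 fused to GFP, induced by tebufenozide at 100 nM final. Compounds titrated; aggregates sized 1–25 µm scored on a 488 nm laser cytometer.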
# IMPase inh – qHTS Assay for Identifying the Cell-Membrane Permeable IMPase Inhibitors. Inositol monophosphatase 1 (Rattus norvegicus), P97697. CHO-M1 cells, IP1 accumulation, HTRF TR-FRET ratio. inhibition (IP1 accumulation), % at 46.1 µM. 120,000 tested, under 10 active. AID 901, 2007; active = well fitted curve in the direction sought with a large enough effect in the signal ratio, not every such curve was filed as active; inconclusive = small, poorly fitted or top-dose-only effect, or a change in a side signal; inactive = no such curve, though single readings can be large or run the other way; the % refers to the signal ratio;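 note: cells stimulated with carbachol in lithium chloride buffer; higher means more IMPase inhibition seen as more IP1 and lower FRET ratio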
#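 CHO-M1 cells (CHO stably expressing M1 receptor), compound up to 46 uM final, stimulated with carbachol (50 uM as added) in buffer with 50mM LiCl, pH 7.4, 30 min at 37C. Cytosolic IP1 read by TR-FRET; AC50 from Hill fits.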
# ALDH1A1 block – qHTS Assay for Inhibitors of Aldehyde Dehydrogenase 1 (ALDH1A1); Purified ALDH1A1, NADH fluorescence, propionaldehyde substrate; 220,000 tested, 7.3% active; AID 1030, 2008; Aldehyde dehydrogenase 1A1 (Homo sapiens), P00352; Potency, µM (doses to about 75.3 µM), actives largely listed as inhibitors; active = well fitted inhibition curve with a large enough effect, not every such curve was filed as active; inconclusive = small, poorly fitted or top-dose-only effect, or another doubt; inactive = no such curve, though single readings can be large or run the other way
# Target sequence (P00352 whole entry, looked up): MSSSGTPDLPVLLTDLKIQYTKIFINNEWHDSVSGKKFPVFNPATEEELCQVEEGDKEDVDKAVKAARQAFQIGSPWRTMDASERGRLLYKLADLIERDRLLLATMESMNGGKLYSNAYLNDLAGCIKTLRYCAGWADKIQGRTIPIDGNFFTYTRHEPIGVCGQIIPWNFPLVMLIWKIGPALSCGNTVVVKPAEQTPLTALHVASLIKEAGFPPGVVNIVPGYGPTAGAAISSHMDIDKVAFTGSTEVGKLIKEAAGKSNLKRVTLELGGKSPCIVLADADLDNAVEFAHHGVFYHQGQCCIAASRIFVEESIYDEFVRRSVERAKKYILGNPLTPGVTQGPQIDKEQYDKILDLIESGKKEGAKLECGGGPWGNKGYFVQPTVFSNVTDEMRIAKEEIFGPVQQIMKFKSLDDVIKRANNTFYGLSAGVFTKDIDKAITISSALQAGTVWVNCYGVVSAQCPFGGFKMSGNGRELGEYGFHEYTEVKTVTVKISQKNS
# A number is an active result; i = inactive; ? = inconclusive; nt = not tested or not shown; [ ] = dose if it differs, or a comment. Unless noted, calls come from the whole dose curve; as a rule, active = well fitted curve in the direction sought with a large enough effect; inconclusive = small, poorly fitted or top-dose-only effect, or another doubt; inactive = no such curve, though single readings can be large; an effect the other way counts as inactive or inconclusive.
SMILES,IMPase Li cell,HTT ATP protect,HPGD inh,HttQ103 aggreg,IMPase inh,ALDH1A1 block
O=C(c1noc2c1CCc1ccccc1-2)N1CCOCC1,i,i[10 µM],i,i,i,i
O=c1c(-c2cc(F)cc(F)c2)nc2cnc(N3CCNCC3)nc2n1Cc1ccc(F)cc1,i,i,nt,nt,nt,?
CCOc1ccccc1NC(=O)c1c(NC(=O)C(C)Oc2ccc(Cl)cc2)sc2c1CCCCC2 (configuration not stated),nt,nt,nt,nt,i,nt
COC(OC)[C@@H](C)[C@H](OC)[C@@H](C)[C@H](OC)c1ccccc1,nt,i[10 µM],nt,nt,nt,i[13.5 µM]
[O-][N+]1=c2ccc(Nc3ccccc3)cc2=NC12CCCCC2,i,i,i,?,i,3.55µM
COc1ccc(-n2cc(-c3ccc4c(c3)OCO4)n(CC(=O)Nc3cccc(C)c3)c2=O)cc1,nt,nt,nt,nt,i,nt
Cc1ccc(C)n1-c1nccc(-c2ccco2)n1,i,i[10 µM],nt,i,nt,?
O=C(c1ccc(F)cc1)C1CCN(C(=O)NC2CCCCC2)CC1,i,i,i,i,i,11µM
Cc1cccc(C(=O)N2CCN(c3ncnc4c3cnn4-c3ccccc3)CC2)c1,i,i[10 µM],i,?,i,10µM
CCNc1nc(NCC)nc(N/N=C/c2ccc([N+](=O)[O-])o2)n1,i,i,i,i,i,i
Cc1ccc(C2=NOC(=O)/C2=C\C=C\c2ccccc2)cc1,i,i[10 µM],nt,i,nt,3.5µM
C=CC(=O)N1C(=O)c2ccccc2S1(=O)=O,i,?,i,nt,nt,i
CS(=O)(=O)N1CCC[C@@]2(CCN(c3ccccn3)C2)C1,i,i,?,nt,nt,?
COc1ccc(S(=O)(=O)N(CC(=O)NCCSc2ccccc2)c2ccc(Cl)cc2)cc1,nt,nt,nt,nt,i,nt
O=C(COC(=O)c1ccc2c(c1Cl)C(=O)c1ccccc1C2=O)NC1CC1,i,i[10 µM],7.94µM,i,nt,?
COc1cccc(NC(=S)/C(=C(\[O-])c2ccc([N+](=O)[O-])cc2)[n+]2ccccc2)c1,i,i[10 µM],nt,i,nt,13µM
CN(C)CC(=O)N1CCc2ccccc2C1,i,i,nt,i,nt,i
CC(C)Cn1c(N)c(C(=O)CCl)c(=O)n(C)c1=O,i,nt,i,?,nt,8.9µM
CCN(Cc1ccccc1)C(=O)c1ccc(Cl)cc1[N+](=O)[O-],i,i,nt,i,nt,i
O=C1OCCC1Sc1ncnc2sc3c(c12)CCC3 (configuration not stated),i,i[10 µM],i,i,i,i
Cc1cc(C(F)F)n2ncc(C(=O)N3CCCCC3)c2n1,i,i[10 µM],11µM,i,?,i
Cc1cc2c(cc1C)C(=O)NC(C)(C)C2,i,i,i,10µM,?,i
COc1ccccc1N(C)S(=O)(=O)c1ccc(C(=O)NCC(C)C)cc1,i,i,25µM,i,i,i
Cc1cc(C)nc(N2N=C(C(C)(C)C)CC2=O)n1,i,i,i,i,i,6.3µM
CCCC12CN3CCN(CC(C3)/C1=N\NC(=O)c1ccc(C(C)(C)C)cc1)C2,i,i[10 µM],i,i,i,32µM
SMILES,IMPase Li cell,HTT ATP protect,HPGD inh,HttQ103 aggreg,IMPase inh,ALDH1A1 block
CCOc1ccc(OCC)c(NC(=O)c2[nH]c(C)c(C(C)=O)c2C)c1,7.08µM,i,?,i,i,i
COc1cccc(CNc2ccc3c(c2)CCC3)c1,i,i,i,i[9.22 µM],i,12.6µM
COCC(=O)Nc1ccccc1C(=O)Nc1ccc(OC)cc1,32µM,i,i,i,i,i
CNC(=O)COC(=O)c1ccccc1C(=O)c1ccc(Cl)c([N+](=O)[O-])c1,i,i[10 µM],nt,28.2µM,nt,i
COC(=O)[C@@]1(Cc2ccccc2)[C@H]2c3cc(C(=O)N4CCCC4)n(Cc4c(CO)[nH]cc(C)c4=O)c3C[C@H]2CN1C(=O)c1ccccc1,i,i,i,nt,nt,i
C/C(=N\NC(=O)c1ccc(Br)cc1)c1ccccc1,i,i,i,i,i,i
CC(C)[C@H](NC(=O)c1ccccc1Cl)C(=O)Nc1nc(-c2ccccn2)cs1,i,i,nt,i,nt,?
O=C(NC(=S)Nc1ccccc1O)c1ccc(-c2ccc(Cl)cc2)o1,i,i,i,11.2µM,i,i
CC(C)Nc1nc(-c2ccccn2)nc(-c2ccccc2)c1C#N,i,i,nt,3.55µM,nt,i
CC(=O)OC[C@@H]1O[C@@H](O/N=C2/C[C@@H](O)[C@@H](O)[C@@H]3[C@@H]4C(=O)N([C@@H](C)c5ccccc5)C(=O)[C@H]4CC[C@H]23)[C@H](OC(C)=O)[C@H](OC(C)=O)[C@@H]1OC(C)=O,nt,?,nt,nt,nt,i[13.5 µM]
CS(=O)(=O)N1CCN(c2ncnc3c2cnn3-c2ccccc2)CC1,i,i[10 µM],nt,i[9.22 µM],nt,?
COc1cc2c(cc1OC)C(c1ccc(N(C)C)cc1)CC(=O)N2 (configuration not stated),i,i,i,i,i,8.91µM
Cc1ccccc1OCc1nc2ccccc2c(=O)n1/N=C/c1cn[nH]c1-c1ccc(Br)cc1,i,nt,32µM,i,nt,i
C#CCCCO/N=C1/C[C@@H](O)[C@@H](O)[C@@H]2[C@@H]3C(=O)N(Cc4ccccc4)C(=O)[C@H]3CC[C@@H]12,nt,i[10 µM],nt,nt,nt,i[13.5 µM]
CCC(=O)c1ccc(OC(C)C(=O)NC2(C#N)CCCCC2)cc1 (configuration not stated),i,i[10 µM],nt,i,nt,i
CCCCN1C(=O)/C(=C/C=C2\N(C)c3ccccc3C2(C)C)SC1=S,i,i,i,12.6µM,i,?
CS(=O)(=O)N(CC(=O)N1CCN(c2ccccc2F)CC1)C1CCCCC1,i,i,i,i,i,7.94µM
CC(=O)Nc1ccc(S(=O)(=O)Nc2nc3ccccc3nc2N2CCCCCC2)cc1,i,i,i,i,i,7.1µM
CCCCOc1ccc(C(=O)N/C(=C\c2ccc(Br)cc2)C(=O)NC2CCCCC2)cc1,nt,nt,nt,nt,i,nt
O=C1C(=O)N(Cc2cccnc2)C(c2ccccn2)/C1=C(/O)c1ccc(Br)cc1 (configuration not stated),?,i,i,i,i,i
O=S1(=O)c2cccc3cccc(c23)N1CCCN1CCN(c2ccc(F)cc2)CC1,nt,i,nt,i,nt,nt
O=C(c1noc2c1CCc1ccccc1-2)N1CCc2ccccc2C1,i,i[10 µM],16µM,?,i,?
O=C(Nc1ccncc1)Nc1ccc(F)cc1F,i,i[1.9 µM],i,35.5µM,i,i
CN(C)c1ncnc2c1NC1=C(S2)C(=NCCCC(=O)O)CC(C)(C)C1,i,i,i,i,?,?
COc1ccc(C(=O)Nc2ccc(-c3cc4ccccc4oc3=O)c(C)c2)cc1Br,nt,nt,nt,nt,i,nt
CC(C)(C)n1nnnc1CN1CCSCC1,i,i[10 µM],i,i,i,25µM
CNC(=O)c1[nH]cnc1C(=O)Nc1cccc(OC)c1,i,i[0.074 µM],i,i,i,28µM
CN(C)c1ccc(C=C2C(=O)OC(C)(C(C)(C)C)OC2=O)cc1 (configuration not stated),?,i,10µM,i,i,0.398µM
Cn1nc(C(F)(F)F)c(C#N)c1N1CCN(c2ccccc2)CC1,i,i,i,1.4µM,i,?
